Measured values taken from PubChem BioAssay (NCATS).
Records with an inconclusive call do not appear. The source made the active and inactive calls. Unless noted, the call rests on the fitted dose curve; in most records, active means well fitted cell-killing curve with a large enough effect; inconclusive means small, poorly fitted or top-dose-only effect, or effect the other way; inactive means no such curve, though single readings can be large or run the other way.

Columns and labels:
[1] = Quantitative High-Throughput drug screen in 47 multiple myeloma cell lines against the NCATS MIPE library collection: L363_DSMZ cell viability assay (AID 1918984); further: nearly all actives have a fitted effect of over 40% in size; further: potency means the concentration at half of the fitted maximal effect
In short: (§1)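 500 cells/well per myeloma line exposed to pinned MIPE 4.0 compounds for 48 h at 37 °C, 5% CO2. Viability read as ATP by CellTiter-Glo luminescence, normalised to DMSO-only (100%) and media-only (0%) wells.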

[2] = Quantitative High-Throughput drug screen in 47 multiple myeloma cell lines against the NCATS MIPE library collection: KMS34_JCRB cell viability assay (AID 1918985); further: potency means the concentration at half of the fitted maximal effect; nearly all actives have a fitted effect of over 40% in size
In short: as §1

[3] = Quantitative High-Throughput drug screen in 47 multiple myeloma cell lines against the NCATS MIPE library collection: OCIMY7_PLB cell viability assay (AID 1918987); further: potency means the concentration at half of the fitted maximal effect; nearly all actives have a fitted effect of over 65% in size
In short: as §1

[4] = Quantitative High-Throughput drug screen in 47 multiple myeloma cell lines against the NCATS MIPE library collection: OCIMY5_PLB cell viability assay (AID 1918988); further: potency means the concentration at half of the fitted maximal effect; nearly all actives have a fitted effect of over 65% in size
In short: as §1

[5] = Quantitative High-Throughput drug screen in 47 multiple myeloma cell lines against the NCATS MIPE library collection: OPM1_PLB cell viability assay (AID 1918989); further: potency means the concentration at half of the fitted maximal effect; nearly all actives have a fitted effect of over 40% in size
In short: as §1

[6] = Quantitative High-Throughput drug screen in 47 multiple myeloma cell lines against the NCATS MIPE library collection: SKMM1_PLB cell viability assay (AID 1919863); conditions: SKMM1 myeloma viability, CellTiter-Glo ATP, 48 h; viability: stronger effect = lower value; further: potency means the concentration at half of the fitted maximal effect; nearly all actives have a fitted effect of over 35% in size
In short: as §1

[7] = Quantitative High-Throughput drug screen in 47 multiple myeloma cell lines against the NCATS MIPE library collection: U266_ATCC cell viability assay (AID 1919864); further: potency means the concentration at half of the fitted maximal effect; nearly all actives have a fitted effect of over 35% in size
In short: as §1

[8] = Quantitative High-Throughput drug screen in 47 multiple myeloma cell lines against the NCATS MIPE library collection: XG6_PLB cell viability assay (AID 1919865); further: potency means the concentration at half of the fitted maximal effect; nearly all actives have a fitted effect of over 40% in size
In short: as §1

[9] = Quantitative High-Throughput drug screen in 47 multiple myeloma cell lines against the NCATS MIPE library collection: XG1_PLB cell viability assay (AID 1919866); further: potency means the concentration at half of the fitted maximal effect; nearly all actives have a fitted effect of over 35% in size
In short: as §1

[10] = Quantitative High-Throughput drug screen in 47 multiple myeloma cell lines against the NCATS MIPE library collection: VP6_DJ cell viability assay (AID 1919867)
In short: as §1

[11] = Quantitative High-Throughput drug screen in 47 multiple myeloma cell lines against the NCATS MIPE library collection: PE2_PLB cell viability assay (AID 1919869); further: potency means the concentration at half of the fitted maximal effect; nearly all actives have a fitted effect of over 35% in size
In short: as §1

[12] = Quantitative High-Throughput drug screen in 47 multiple myeloma cell lines against the NCATS MIPE library collection: PCM6_Riken cell viability assay (AID 1919870); further: potency means the concentration at half of the fitted maximal effect; nearly all actives have a fitted effect of over 30% in size
In short: as §1

[13] = Quantitative High-Throughput drug screen in 47 multiple myeloma cell lines against the NCATS MIPE library collection: RPMI8226_ATCC cell viability assay (AID 1919871); further: potency means the concentration at half of the fitted maximal effect; nearly all actives have a fitted effect of over 30% in size
In short: as §1

[14] = Quantitative High-Throughput drug screen in 47 multiple myeloma cell lines against the NCATS MIPE library collection: OPM2_DSMZ cell viability assay (AID 1919872); further: potency means the concentration at half of the fitted maximal effect; nearly all actives have a fitted effect of over 30% in size
In short: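 Myeloma cell lines, 500 cells per well, exposed to MIPE 4.0 library compounds for 48 h at 37C, 5% CO2. Viability from ATP by CellTiter-Glo luminescence; normalised to DMSO (100%) and media-only (0%) wells.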

[15] = qHTS drug screen for cell cycle checkpoint inhibitors in PARPi-resistant BRCA-mutant ovarian cancer cell lines. (AID 1963452; calls by dose curve); conditions: PEO1/OlaR viability, CellTiter-Glo luminescence, 96 h, stronger effect = lower value
In short: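 PEO1, PEO4 and PEO1/OlaR ovarian cancer cells, 600 per well, exposed 96 h at 37C to a dilution series. Viability read by CellTiter-Glo luminescence, normalized to DMSO and empty wells; activity summarized as Z-AUC.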

[16] = Quantitative High-Throughput drug screen in 47 multiple myeloma cell lines against the NCATS MIPE library collection: UTMC2_PLB cell viability assay (AID 1919868); conditions: CellTiter-Glo ATP luminescence, 48 h; viability (% of DMSO control): at 45.8 µM (top of the series) unless noted; further: potency means the concentration at half of the fitted maximal effect; nearly all actives have a fitted effect of over 55% in size
In short: as §1

[17] = Quantitative High-Throughput drug screen in 47 multiple myeloma cell lines against the NCATS MIPE library collection: KMS11_JCRBsus cell viability assay (AID 1919873); further: potency means the concentration at half of the fitted maximal effect; nearly all actives have a fitted effect of over 50% in size
In short: as §1

[18] = Quantitative High-Throughput drug screen in 47 multiple myeloma cell lines against the NCATS MIPE library collection: KMS28BM_JCRB cell viability assay (AID 1919874)
In short: as §1

[19] = qHTS for identification of novel therapeutic agents for treatment of microphthalmiaassociated transcription factor (MiT) renal cell carcinoma (RCC) (AID 1963991; calls by dose curve; further: potency means the concentration at half of the fitted maximal effect); conditions: CellTiter-Glo, 48 h; for z-score: stronger effect = lower value
In short: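 Three TFE3-fusion RCC cell lines (UOK109, UOK124, UOK145), 500 cells/well, were exposed to the 1912-compound MIPE 4.0 library for 48 hours at 37 C. Viability was read by CellTiter-Glo luminescence, normalised to DMSO (100%) and empty wells (0%), with 11-concentration curve fits.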

[20] = measured here: PEO1 parental Z-AUC

c1cc(-c2cnn3cc(-c4ccc(OCCN5CCCCC5)cc4)cnc23)ccn1
active: Potency [2] 13.2 µM | Potency [3] 2.09 µM | Potency [4] 4.69 µM | Potency [5] 4.18 µM | Potency [6] 20.9 µM | Potency [7] 13.2 µM | Potency [8] 4.18 µM | Potency [9] 5.9 µM | Potency [10] 3.72 µM | Potency [11] 3.32 µM | Potency [12] 1.87 µM | Potency [13] 16.6 µM | Potency [14] 20.9 µM
0.377: Z-AUC ([15]; measured here: PEO4 Z-AUC)
0.413: Z-AUC [15, 20]
inactive: Potency [1] | Z-AUC [15] 0.293

CCC[C@H](NC(=O)C(C#N)=Cc1cccc(Br)n1)c1ccccc1
active: Potency [1] 7.43 µM | Potency [2] 4.69 µM | Potency [3] 0.526 µM | Potency [4] 2.09 µM | Potency [5] 0.935 µM | Potency [6] 2.96 µM | Potency [7] 5.9 µM | Potency [8] 2.35 µM | Potency [9] 1.66 µM | Potency [16] 2.09 µM | Potency [11] 2.09 µM | Potency [12] 1.05 µM | Potency [13] 2.96 µM | Potency [14] 5.26 µM | Potency [17] 2.96 µM | Potency [18] 2.64 µM

CN(C)CC=CC(=O)Nc1cc2c(Nc3ccc(F)c(Cl)c3)ncnc2cc1O[C@H]1CCOC1
active: Potency [1] 1.32 µM | Potency [2] 20.9 µM | Potency [3] 0.372 µM | Potency [4] 3.32 µM | Potency [5] 3.72 µM | Potency [6] 6.62 µM | Potency [8] 2.64 µM | Potency [9] 4.18 µM | Potency [10] 0.59 µM | Potency [16] 5.26 µM | Potency [11] 2.96 µM | Potency [12] 1.18 µM | Potency [13] 16.6 µM | Potency [17] 6.62 µM | Potency [18] 11.8 µM

Nc1cccc(-c2cc3c(Oc4cccc(O)c4)ncnc3[nH]2)c1
inactive: Potency [1] | Z-AUC [15] -0.838
-0.58: Z-AUC [15, 20]
active: Potency [2] 18.7 µM | Potency [3] 2.64 µM | Potency [4] 23.5 µM | Potency [5] 20.9 µM | Potency [8] 2.09 µM | Potency [11] 14.8 µM | Potency [12] 16.6 µM | Potency [17] 7.43 µM | Potency [18] 20.9 µM
-0.859: Z-AUC ([15]; measured here: PEO4 Z-AUC)

C=CC(=O)Nc1cc2c(Nc3ccc(F)c(Cl)c3)ncnc2cc1C#CC(C)(C)N1CCN(C)CC1
-1.76: z-score ([19]; TFE3-RCC viability, measured here: UOK124 Z-AUC)
-1.33: z-score ([19]; TFE3-RCC viability, measured here: UOK145 Z-AUC)
-0.45: Z-AUC ([15]; measured here: PEO4 Z-AUC)
-2.39: z-score ([19]; TFE3-RCC UOK109 viability, measured here: UOK109 Z-AUC)
inactive: Z-AUC [15] -0.203
-0.15: Z-AUC [15, 20]
active: Potency [1] 1.48 µM | Potency [2] 5.26 µM | Potency [3] 0.469 µM | Potency [4] 0.935 µM | Potency [5] 0.833 µM | Potency [6] 13.2 µM | Potency [7] 1.05 µM | Potency [9] 0.526 µM | Potency [16] 2.35 µM | Potency [11] 1.05 µM | Potency [12] 0.662 µM | Potency [13] 6.62 µM | Potency [14] 10.5 µM | Potency [17] 1.32 µM | Potency [18] 0.469 µM | Potency ([19]; TFE3-RCC UOK109 viability, active = Z-AUC below -0.8 in all three lines) 14.8 µM

COc1ccc2c(c1)CC[C@@H](CN(C)CC(=O)O)[C@H]2c1ccccc1
active: Potency [1] 1.66 µM | Potency [2] 4.69 µM | Potency [3] 0.833 µM | Potency [4] 1.48 µM | Potency [5] 10.5 µM | Potency [6] 1.05 µM | Potency [7] 16.6 µM | Potency [8] 0.833 µM | Potency [9] 0.833 µM | Potency [12] 1.66 µM | Potency [13] 2.64 µM | Potency [14] 8.33 µM | Potency [17] 0.662 µM | Potency [18] 1.05 µM
inactive: Z-AUC [15] 0.47
1.29: Z-AUC ([15]; measured here: PEO4 Z-AUC)
1.17: Z-AUC [15, 20]

NC(=O)c1c(OCc2c(F)cc(Br)cc2F)nsc1NC(=O)NCCCCN1CCCC1
active: Potency [2] 20.9 µM | Potency [3] 8.33 µM | Potency [4] 23.5 µM | Potency [6] 29.6 µM | Potency [8] 7.43 µM | Potency [9] 8.33 µM | Potency [10] 10.5 µM | Potency [11] 23.5 µM | Potency [12] 10.5 µM | Potency [13] 23.5 µM | Potency [17] 20.9 µM
0.803: Z-AUC [15, 20]
0.754: Z-AUC ([15]; measured here: PEO4 Z-AUC)
inactive: Potency [1] | Z-AUC [15] 0.49

CN1CCN(c2ccc3nc(-c4c(N)c5c(F)cccc5[nH]c4=O)[nH]c3c2)CC1
inactive: Z-AUC [15] -0.169
-0.379: Z-AUC ([15]; measured here: PEO4 Z-AUC)
active: Potency [1] 2.96 µM | Potency [2] 16.6 µM | Potency [3] 3.32 µM | Potency [4] 16.6 µM | Potency [6] 18.7 µM | Potency [7] 13.2 µM | Potency [8] 2.09 µM | Potency [9] 3.32 µM | Potency [10] 2.35 µM | Potency [16] 5.9 µM | Potency [11] 5.26 µM | Potency [12] 2.64 µM | Potency [13] 29.6 µM | Potency [17] 10.5 µM | Potency [18] 14.8 µM
-0.682: Z-AUC [15, 20]

CC(C)CC(=O)Nc1n[nH]c2c1CN(C(=O)C1CCN(C)CC1)C2(C)C
active: Potency [1] 0.833 µM | Potency [2] 1.18 µM | Potency [3] 1.66 µM | Potency [4] 1.32 µM | Potency [5] 2.09 µM | Potency [6] 4.69 µM | Potency [9] 1.66 µM | Potency [10] 1.48 µM | Potency [16] 2.35 µM | Potency [11] 2.09 µM | Potency [12] 0.743 µM | Potency [13] 4.18 µM | Potency [14] 2.35 µM | Potency [17] 1.48 µM | Potency [18] 2.35 µM
-0.186: Z-AUC [15, 20]
inactive: Z-AUC [15] -0.913
-0.504: Z-AUC ([15]; measured here: PEO4 Z-AUC)
